# Values without a mark were called inactive. Records with an inconclusive call do not appear. A call without a number means that no potency is given here. The source made the active and inactive calls. Unless noted, calls follow the shape of the full dose curve.
# What was measured:
# [1] = Nuclear factor erythroid 2-related factor 2/antioxidant responsive element (Nrf2/ARE) small molecule agonists: qHTS cell viability counter screen in human keratinocytes (AID 1919968; active = well fitted curve in the direction sought with a large enough effect in the repeat runs; an effect the other way counts as inactive or inconclusive; also: nearly all actives have a fitted effect of over 55% in size)
# Method in brief: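 In human HaCaT keratinocytes stably expressing an ARE-driven luciferase, compound exposure lasted 23 h at 37 C under 5% CO2. Viable cells are quantified with a protease-based fluorogenic reagent (CellTiter-Fluor) read 1 h after addition.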
# [2] = target: KiSS-1 receptor (Homo sapiens) (UniProt Q969F8); assay: Human kisspeptin (KISS1R) small molecule agonists, calcium flux assay in KISS1R-HEK293 cells (AID 1920064; active = well fitted curve in the direction sought with a large enough effect in the repeat runs; an effect the other way counts as inactive or inconclusive)
# Sequence of KiSS-1 receptor (Homo sapiens) (Q969F8 whole entry, looked up): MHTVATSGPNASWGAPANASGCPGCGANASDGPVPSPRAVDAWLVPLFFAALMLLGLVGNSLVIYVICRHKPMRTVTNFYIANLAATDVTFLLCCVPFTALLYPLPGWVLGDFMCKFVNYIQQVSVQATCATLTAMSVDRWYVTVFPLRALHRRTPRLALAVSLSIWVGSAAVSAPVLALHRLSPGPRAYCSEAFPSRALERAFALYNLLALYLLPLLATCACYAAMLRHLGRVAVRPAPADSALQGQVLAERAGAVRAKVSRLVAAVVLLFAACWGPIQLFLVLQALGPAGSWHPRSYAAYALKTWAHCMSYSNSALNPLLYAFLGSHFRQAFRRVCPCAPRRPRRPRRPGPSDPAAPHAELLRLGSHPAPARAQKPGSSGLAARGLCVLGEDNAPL
# Method in brief: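 Concentration-response testing used 15 concentrations in triplicate on human KISS1R-expressing HEK293 cells. Calcium-dependent fluorescence (Ex/Em 480/540) was followed kinetically for 3 min after compound transfer.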
# [3] = G protein-coupled receptor (GPCR) small molecule agonists, calcium flux assay: HEK293 wild type cell line counter screen (AID 1920065)
# Method in brief: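 Fluorescence intensity signals activation. After overnight (18 h) culture and a 1 h calcium dye load at 37 C, compounds are added by pin tool and the plate read at 480/540 nm for 3 min in 1 s steps.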
# [4] = p53 small molecule agonists, cell-based qHTS assay with human liver microsomes: qHTS cell viability counter screen (AID 1963579); also: nearly all actives have a fitted effect of over 45% in size
# Method in brief: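 In this multiplexed counter screen, the reporter plates were subsequently treated with CellTiter-Glo so that cell viability, reflected by luminescence, could be recorded for p53RE-bla cells dosed 16 h with compounds under microsomal activation (HLM and NADPH).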
# [5] = p53 small molecule agonists, cell-based qHTS assay with rat liver microsomes: qHTS cell viability counter screen (AID 1963580); also: nearly all actives have a fitted effect of over 45% in size
# Method in brief: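 After the beta-lactamase ratio was read, CellTiter-Glo was added to the same wells and luminescence measured at 30 min; cells had been treated 16 h at 37 C with compounds, rat liver microsomes and NADPH (0.5 mg/mL final each).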
# [6] = p53 small molecule agonists, cell-based qHTS assay: qHTS cell viability counter screen (AID 1963581); also: nearly all actives have a fitted effect of over 45% in size
# Method in brief: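 Luminescence from CellTiter-Glo, reflecting ATP content, serves as the cytotoxicity measure; it is taken after the 2 h reporter substrate step in HCT-116 p53RE-bla cells dosed for 16 h at 37 C.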
# [7] = p53 small molecule agonists, cell-based qHTS assay (AID 1963582; active = well fitted activation curve with a large enough effect in the signal ratio in the repeat runs, not every such curve was filed as active; the % refers to the signal ratio)
# Method in brief: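 After plating, p53RE-bla cells sat 5 h in the incubator; compounds or DMSO vehicle were pinned in; a 16 h incubation at 37 C followed; FRET substrate was added and, 2 h later at RT, fluorescence was measured.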
# [8] = target: 5-hydroxytryptamine receptor 2A (Homo sapiens) (UniProt P28223); assay: 5-hydroxytryptamine receptor 2A (HTR2A) small molecule antagonists, cell-based qHTS assay (AID 1963586); also: nearly all actives have a fitted effect of over 45% in size; also: potency is read from the fitted curve at half-maximal effect
# Sequence of 5-hydroxytryptamine receptor 2A (Homo sapiens) (P28223 whole entry, looked up): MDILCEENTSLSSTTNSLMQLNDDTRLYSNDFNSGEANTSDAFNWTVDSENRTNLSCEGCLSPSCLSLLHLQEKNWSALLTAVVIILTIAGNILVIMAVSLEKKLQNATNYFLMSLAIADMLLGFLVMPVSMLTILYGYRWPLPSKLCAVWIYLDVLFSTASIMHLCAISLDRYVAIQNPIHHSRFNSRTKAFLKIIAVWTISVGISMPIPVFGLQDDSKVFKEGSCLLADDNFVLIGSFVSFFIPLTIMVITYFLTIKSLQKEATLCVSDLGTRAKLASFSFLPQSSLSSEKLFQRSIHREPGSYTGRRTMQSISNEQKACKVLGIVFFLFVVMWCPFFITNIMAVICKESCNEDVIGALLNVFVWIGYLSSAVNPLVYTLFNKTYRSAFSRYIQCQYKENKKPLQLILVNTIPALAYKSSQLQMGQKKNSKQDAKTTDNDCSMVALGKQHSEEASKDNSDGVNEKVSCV
# Method in brief: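 CHO cells stably expressing human HTR2A were plated for 18 h at 37 C, then loaded with calcium dye for 1 h. Compounds were preincubated 5 min at room temperature before DOI (4 nM solution) was added. Kinetic fluorescence was read for 3 min.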
# [9] = target: 5-hydroxytryptamine receptor 2A (Homo sapiens) (UniProt P28223); assay: 5-hydroxytryptamine receptor 2A (HTR2A) small molecule agonists, cell-based qHTS assay (AID 1963587); also: nearly all actives have a fitted effect of over 30% in size; also: potency is read from the fitted curve at half-maximal effect
# Method in brief: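 CHO cells stably expressing human HTR2A, plated 18 h, loaded with calcium dye 1 h at 37 C. Agonist mode: compounds added and intracellular calcium fluorescence recorded kinetically for 2 min at 1 sec intervals.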
# [10] = target: Muscarinic acetylcholine receptor M1 (Homo sapiens) (UniProt P11229); assay: Cholinergic receptor muscarinic 1 (CHRM1) small molecule agonists, cell-based qHTS assay (AID 1963589); also: nearly all actives have a fitted effect of over 35% in size
# Sequence of Muscarinic acetylcholine receptor M1 (Homo sapiens) (P11229 whole entry, looked up): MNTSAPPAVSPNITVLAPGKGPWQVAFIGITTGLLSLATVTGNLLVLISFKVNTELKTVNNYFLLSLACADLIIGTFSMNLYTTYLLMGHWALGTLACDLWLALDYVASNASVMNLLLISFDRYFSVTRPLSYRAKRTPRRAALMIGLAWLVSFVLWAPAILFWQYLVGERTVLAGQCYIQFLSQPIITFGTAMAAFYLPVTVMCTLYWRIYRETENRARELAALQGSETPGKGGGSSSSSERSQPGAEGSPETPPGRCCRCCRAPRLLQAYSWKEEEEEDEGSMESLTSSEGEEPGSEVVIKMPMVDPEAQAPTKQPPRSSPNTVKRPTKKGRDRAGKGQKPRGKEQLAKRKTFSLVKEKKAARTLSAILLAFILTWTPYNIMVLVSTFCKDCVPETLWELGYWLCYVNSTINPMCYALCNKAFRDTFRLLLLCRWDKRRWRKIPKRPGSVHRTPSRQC
# Method in brief: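 Fluorescent calcium dye reports M1 activation in stably transfected CHO cells. Compounds, 15 concentrations, added after 1 h dye loading at 37 C; kinetic reading at 1 sec intervals.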
# [11] = cAMP Responsive Elements (CRE) small molecule antagonists, cell-based qHTS assay (AID 1963591; active = well fitted inhibition curve with a large enough effect in the signal ratio in the repeat runs, not every such curve was filed as active; the % refers to the signal ratio)
# Method in brief: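 Stimulation used NKH477 at a final 0.25 uM for 3 h in compound-treated CRE-bla HEK293T cells, seeded 18 h beforehand. Reporter activity was measured with LiveBLAzer B/G FRET substrate after 2 h at room temperature.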
# [12] = target: Beta-2 adrenergic receptor (Homo sapiens) (UniProt P07550); assay: Adrenergic beta2 receptor (ADRB2) small molecule antagonists, cell-based qHTS assay (AID 1963592); also: series mostly up to about 92 µM; nearly all actives have a fitted effect of over 50% in size
# Sequence of Beta-2 adrenergic receptor (Homo sapiens) (P07550 whole entry, looked up): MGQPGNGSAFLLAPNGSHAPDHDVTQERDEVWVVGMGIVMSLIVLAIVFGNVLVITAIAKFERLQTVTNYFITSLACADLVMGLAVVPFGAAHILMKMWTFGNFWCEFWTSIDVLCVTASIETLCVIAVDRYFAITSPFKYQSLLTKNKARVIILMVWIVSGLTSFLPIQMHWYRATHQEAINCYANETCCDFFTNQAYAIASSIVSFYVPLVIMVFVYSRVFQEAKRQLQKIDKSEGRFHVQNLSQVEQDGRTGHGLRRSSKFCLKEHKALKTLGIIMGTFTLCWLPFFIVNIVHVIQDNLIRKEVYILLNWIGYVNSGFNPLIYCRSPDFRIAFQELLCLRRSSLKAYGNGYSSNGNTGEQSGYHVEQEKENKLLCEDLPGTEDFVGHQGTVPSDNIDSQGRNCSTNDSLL
# Method in brief: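 Assay format: CHO-ADRB2 cells, 18-20hr seeding at 37C/5% CO2, then compound plus 1nM isoproterenol agonist mix for 0.5hr RT. Homogeneous time-resolved fluorescence cAMP detection after 1hr, expressed as 665/615 nm ratio.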
# [13] = target: Beta-2 adrenergic receptor (Homo sapiens) (UniProt P07550); assay: Adrenergic beta2 receptor (ADRB2) small molecule agonists, cell-based qHTS assay (AID 1963593);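 also: CHO cells stably overexpressing human ADRB2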
# Method in brief: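 CHO cells stably over-expressing ADRB2 were plated overnight at 37C, then dosed with compounds plus a stimulation mix containing 100uM IBMX and 25uM Ro-20-1724 for 0.5hr at room temperature. cAMP was measured by HTRF competition, 1hr.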
# [14] = target: D(2) dopamine receptor (Homo sapiens) (UniProt P14416); assay: Dopamine D2 receptor (DRD2) small molecule agonists, cell-based qHTS assay (AID 1963594); also: nearly all actives have a fitted effect of over 35% in size
# Sequence of D(2) dopamine receptor (Homo sapiens) (P14416 whole entry, looked up): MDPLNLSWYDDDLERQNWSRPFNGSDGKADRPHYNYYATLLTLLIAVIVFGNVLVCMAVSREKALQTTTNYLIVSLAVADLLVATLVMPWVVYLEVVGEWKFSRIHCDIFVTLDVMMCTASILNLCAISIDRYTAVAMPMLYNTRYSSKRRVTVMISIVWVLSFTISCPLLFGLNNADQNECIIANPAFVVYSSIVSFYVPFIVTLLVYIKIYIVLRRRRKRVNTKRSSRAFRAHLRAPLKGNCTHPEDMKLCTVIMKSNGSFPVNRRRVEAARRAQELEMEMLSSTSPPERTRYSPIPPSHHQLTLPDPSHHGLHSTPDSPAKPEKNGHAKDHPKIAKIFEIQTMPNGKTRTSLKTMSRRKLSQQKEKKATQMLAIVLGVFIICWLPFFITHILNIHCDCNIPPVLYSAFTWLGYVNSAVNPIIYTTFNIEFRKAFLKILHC
# Method in brief: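 HEK293 cells stably expressing human DRD2, pre-treated with PDE inhibitor Ro20-1724 (0.1 mM final) and compound 10 min at room temperature, then stimulated with NKH477 (200nM […]) for 30 min. cAMP read by HTRF (665/620 nm).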
# [15] = target: D(2) dopamine receptor (Homo sapiens) (UniProt P14416); assay: Dopamine D2 receptor (DRD2) small molecule antagonists, cell-based qHTS assay (AID 1963595; active = well fitted inhibition curve with a large enough effect in the signal ratio in the repeat runs, with a control signal flat; the % refers to the signal ratio)
# Method in brief: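 HEK293 cells stably expressing DRD2, preincubated with 0.1 mM Ro20-1724 and compounds 10 min, were stimulated with 200 nM NKH477 plus 12 nM quinpirole for 30 min at room temperature; cAMP measured by HTRF (665/620 nm).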
# [16] = p53 small molecule agonists, cell-based qHTS assay with rat liver microsomes (AID 1963578)
# Method in brief: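 With rat liver microsomes and NADPH present (0.5 mg/mL final each), p53RE-bla cells are treated with compound for 16 h at 37 C. LiveBLAzer detection mixture is then applied for 2 h at room temperature in the dark.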
# [17] = cAMP Responsive Elements (CRE) small molecule agonists, cell-based qHTS assay (AID 1963590)
# Method in brief: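 Compound exposure lasted 3 h at 37 C/5% CO2 in CRE-bla HEK 293T cells grown in assay medium with 10% dialyzed FBS and 25 mM HEPES. Reporter signal came from LiveBLAzer B/G FRET substrate, 2 h, room temperature.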
# [18] = target: Muscarinic acetylcholine receptor M1 (Homo sapiens) (UniProt P11229); assay: Cholinergic receptor muscarinic 1 (CHRM1) small molecule antagonists, cell-based qHTS assay (AID 1963588); also: nearly all actives have a fitted effect of over 40% in size
# Method in brief: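 Compounds were tested at 15 concentrations in three independent runs. Dye-loaded CHRM1-CHO cells were exposed 5 min at room temperature before stimulation by acetylcholine added at 50nM. Intracellular calcium was read kinetically on FDSS for 3 min.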
# [19] = p53 small molecule agonists, cell-based qHTS assay with human liver microsomes (AID 1963577);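 also: p53 response element beta-lactamase reporter cells with liver microsomes plus NADPH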
# Method in brief: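 16 h, 37 C exposure of p53RE-bla cells to compounds with human liver microsomes and NADPH (0.5 mg/mL final each); detection via LiveBLAzer mixture, 2 h dark at room temperature.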
structure (smiles),measurement,setting,value
Cc1cccc(N(C)C(=S)Oc2ccc3c(c2)C2CCC3C2)c1 (stereo not drawn),Potency,[1],inactive
same,Potency,[2],inactive
same,Potency,[3],inactive
same,Potency,[4],inactive
same,Potency,[5],inactive
same,Potency,[6],inactive
same,Potency,[7],inactive
same,Potency,[8],1.63 µM (active)
same,Potency,[9],inactive
same,Potency,[10],inactive
same,Potency,[11],inactive
same,Potency,[12],inactive
same,Potency,[13],inactive
same,Potency,[14],inactive
same,Potency,[15],inactive
CCCCCCCCCCCCCCCCCCCl,"activity change, negative = cytotoxicity",[1],-0.678% [at 8.39 µM]
same,activation,[2],6.45% [at 6.97 µM]
same,activation,[3],0.281% [at 5.23 µM]
same,activation,[16],2.88% [at 5.99 µM]
same,"activity change, negative = cytotoxicity",[4],1.68% [at 5.99 µM]
same,"activity change, negative = cytotoxicity",[5],2.02% [at 5.99 µM]
same,"activity change, negative = cytotoxicity",[6],-9.11% [at 5.99 µM]
same,activation,[7],-3.59% [at 5.99 µM]
same,"activity, negative = inhibition",[8],-6.54% [at 5.62 µM]
same,activation,[9],-0.0042% [at 7.02 µM]
same,activation,[10],0.0826% [at 6.97 µM]
same,activation,[17],0.946% [at 8.39 µM]
same,"activity change, negative = inhibition",[11],-6.83% [at 8.39 µM]
same,"activity change, negative = inhibition",[12],8.82% [at 8.39 µM]
same,activation,[14],0.784% [at 8.39 µM]
same,"activity change, negative = inhibition",[15],3.22% [at 8.38 µM]
O=CO,"activity change, negative = cytotoxicity",[1],0.89% [at 8.39 µM]
same,activation,[2],4.55% [at 6.97 µM]
same,activation,[3],-0.0753% [at 5.23 µM]
same,"activity change, negative = cytotoxicity",[6],-6.99% [at 5.99 µM]
same,"activity, negative = inhibition",[8],0.711% [at 5.62 µM]
same,activation,[9],0.778% [at 7.02 µM]
same,"activity, negative = inhibition",[18],7.62% [at 5.58 µM]
same,activation,[10],-0.0923% [at 6.97 µM]
same,"activity change, negative = inhibition",[11],-5.34% [at 8.39 µM]
same,"activity change, negative = inhibition",[12],1.71% [at 8.39 µM]
same,activation,[14],0.218% [at 8.39 µM]
same,"activity change, negative = inhibition",[15],-7.6% [at 8.38 µM]
COC(C)(C)CC(C)=O,Potency,[1],inactive
same,Potency,[2],inactive
same,Potency,[3],inactive
same,Potency,[19],inactive
same,Potency,[16],inactive
same,Potency,[4],inactive
same,Potency,[5],inactive
same,Potency,[6],inactive
same,Potency,[7],inactive
same,Potency,[8],inactive
same,Potency,[9],inactive
same,Potency,[18],inactive
same,Potency,[10],inactive
same,Potency,[12],inactive
same,Potency,[13],inactive
same,Potency,[14],inactive
O=C(c1ccc(O)cc1)c1ccc(O)c(O)c1O,Potency,[1],inactive
same,Potency,[2],inactive
same,Potency,[3],inactive
same,Potency,[16],inactive
same,Potency,[4],inactive
same,Potency,[5],inactive
same,Potency,[6],inactive
same,Potency,[7],inactive
same,Potency,[9],inactive
same,Potency,[18],inactive
same,Potency,[10],inactive
OCCOCC#CCOCCO,Potency,[1],inactive
same,Potency,[2],inactive
same,Potency,[3],inactive
same,Potency,[16],inactive
same,Potency,[4],inactive
same,Potency,[6],inactive
same,Potency,[7],inactive
same,Potency,[8],inactive
same,Potency,[9],inactive
same,Potency,[18],inactive
same,Potency,[10],inactive
same,Potency,[17],inactive
same,Potency,[12],inactive
same,Potency,[14],inactive
same,Potency,[15],inactive
COC(=O)[C@]1(C)CCC[C@@]2(C)[C@H]1CC=C1C=C(C(C)C)CC[C@@H]12,Potency,[1],inactive
same,Potency,[2],inactive
same,Potency,[3],inactive
same,Potency,[16],inactive
same,Potency,[4],inactive
same,Potency,[5],inactive
same,Potency,[6],inactive
same,Potency,[7],inactive
same,Potency,[8],inactive
same,Potency,[9],inactive
same,Potency,[18],inactive
same,Potency,[10],inactive
same,Potency,[17],inactive
same,Potency,[12],inactive
same,Potency,[13],inactive
same,Potency,[14],inactive
same,Potency,[15],inactive
CCCCCCCCCCOC(=O)c1ccccc1C(=O)OCCCCCCCC,Potency,[1],inactive
same,Potency,[2],inactive
same,Potency,[3],inactive
same,Potency,[19],inactive
same,Potency,[16],inactive
same,Potency,[4],inactive
same,Potency,[5],inactive
same,Potency,[6],inactive
same,Potency,[7],inactive
same,Potency,[8],inactive
same,Potency,[18],inactive
same,Potency,[10],inactive
same,Potency,[17],inactive
same,Potency,[11],inactive
same,Potency,[12],inactive
same,Potency,[14],inactive
same,Potency,[15],inactive
CC1CCC(CO)CC1 (stereo not drawn),Potency,[1],inactive
same,Potency,[2],inactive
same,Potency,[3],inactive
same,Potency,[4],inactive
same,Potency,[5],inactive
same,Potency,[6],inactive
same,Potency,[8],inactive
same,Potency,[9],inactive
same,Potency,[18],inactive
same,Potency,[10],inactive
same,Potency,[17],inactive
same,Potency,[11],inactive
same,Potency,[12],inactive
same,Potency,[13],inactive
CC(=O)O[Si](C)(OC(C)=O)OC(C)=O,Potency,[1],inactive
same,Potency,[2],inactive
same,Potency,[3],inactive
same,Potency,[16],inactive
same,Potency,[4],inactive
same,Potency,[5],inactive
same,Potency,[6],inactive
same,Potency,[7],inactive
same,Potency,[8],inactive
same,Potency,[9],inactive
same,Potency,[18],inactive
same,Potency,[11],inactive
same,Potency,[12],inactive
same,Potency,[14],inactive
same,Potency,[15],inactive
CCOC(=O)C1=C[C@]2(CC)CCCN3CCc4c(n1c1ccccc41)[C@@H]32,Potency,[1],inactive
same,Potency,[2],inactive
same,Potency,[3],inactive
same,Potency,[19],inactive
same,Potency,[16],inactive
same,Potency,[4],inactive
same,Potency,[5],inactive
same,Potency,[8],inactive
same,Potency,[9],23.9 µM (active)
same,Potency,[18],inactive
same,Potency,[10],inactive
same,Potency,[17],inactive
same,Potency,[11],inactive
same,Potency,[12],inactive
same,Potency,[13],inactive
same,Potency,[14],inactive
same,Potency,[15],inactive
CCCCCCCC/C=C\CCCCCCCC(=O)OCCO,Potency,[1],inactive
same,Potency,[2],inactive
same,Potency,[3],inactive
same,Potency,[4],inactive
same,Potency,[6],inactive
same,Potency,[8],inactive
same,Potency,[9],inactive
same,Potency,[18],inactive
same,Potency,[10],inactive
same,Potency,[12],inactive
same,Potency,[13],inactive
same,Potency,[14],inactive
same,Potency,[15],inactive

# From PubChem BioAssay (Tox21)
